Screens: PubChem, National Center for Advancing Translational Sciences (NCATS)
In the library only some 7.3% were active in any assay of this set; here they are far more common.
SMN2 splice up = increases expression of the SMN2 splice variant; HEK293 SMN2-luciferase splicing reporter, luminescence, 30-36 h; Potency, µM (highest dose often 46.1 µM), usual class: activators; 210,000 tested, 2.8% active; also: nearly all actives have a fitted effect of over 55% in size
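HEK293 cells carry an SMN2 […]–luciferase reporter in which exon 7 inclusion puts luciferase in frame. Cells were plated 10-12 h before compound addition, then incubated 30-36 h at 37C. ONE-Glo luminescence was read; sodium butyrate at 4.5 mM final served as control.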
Rab9 promoter act = Rab9 promoter activation | Huh7 Rab9 promoter-luciferase reporter, luminescence, 24 h | Potency, µM (highest dose often 9.22 µM), usual class: activators | 320,000 tested, 2.8% active; also: nearly all actives have a fitted effect of over 60% in size
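Promoter activation is measured as luciferase luminescence in Huh7 cells stably transfected with a Rab9 promoter–luciferase construct, following 24 h compound exposure at 37 °C and 10 min reagent incubation at ambient temperature.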
FLuc modulator = firefly luciferase modulation, counter-screen for miR-21 project. P08659. purified FLuc, Km substrates, luminescence inhibition. Potency, µM (doses to about 57.5 µM), usual class: inhibitors. 360,000 tested, 6.9% active; also: nearly all actives have a fitted effect of over 55% in size
Target sequence (P08659 whole entry, looked up): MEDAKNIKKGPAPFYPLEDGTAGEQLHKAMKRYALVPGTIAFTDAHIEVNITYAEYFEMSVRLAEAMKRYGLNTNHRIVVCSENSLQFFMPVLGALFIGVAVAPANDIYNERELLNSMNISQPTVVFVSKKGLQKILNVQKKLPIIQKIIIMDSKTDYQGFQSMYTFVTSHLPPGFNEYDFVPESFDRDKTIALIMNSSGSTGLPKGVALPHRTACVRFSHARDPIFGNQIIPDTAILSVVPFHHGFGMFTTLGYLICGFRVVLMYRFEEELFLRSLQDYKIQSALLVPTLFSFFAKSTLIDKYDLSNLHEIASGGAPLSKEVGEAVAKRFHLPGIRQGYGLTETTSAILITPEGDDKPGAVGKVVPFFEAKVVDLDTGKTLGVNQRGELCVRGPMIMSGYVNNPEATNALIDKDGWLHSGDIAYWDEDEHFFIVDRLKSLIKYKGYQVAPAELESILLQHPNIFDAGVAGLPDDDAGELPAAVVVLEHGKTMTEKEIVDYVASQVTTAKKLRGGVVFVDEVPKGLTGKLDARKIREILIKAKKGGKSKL
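Purified P. pyralis luciferase, 10 nM final, with Km-level 10 uM D-luciferin and 10 uM ATP in 50 mM Tris acetate pH 7.5, 10 mM Mg acetate, 0.01% Tween-20, 0.05% BSA; 6-point qHTS titration about 60 µM downward; luminescence read.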
uPA surface inh = cell surface uPA generation inhibition | cell surface uPA generation assay, qHTS | Potency, µM (highest dose often 38.3 µM), hits mostly inhibitors | 330,000 tested, 0.31% active | AID 540303; active = well fitted inhibition curve with a large enough effect; inconclusive = small, poorly fitted or top-dose-only effect; inactive = no such curve, though single readings can be large or run the other way; tested in mouse RAW 264.7 cells; also: nearly all actives have a fitted effect of over 55% in size
NPC1 promoter act = activates the NPC1 promoter; Huh7 NPC1 promoter luciferase reporter, 24 h; Potency, µM (titrated, usually from 9.22 µM), most hits filed as activators; 320,000 tested, 2.4% active; AID 485313; also: nearly all actives have a fitted effect of over 60% in size
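Quantitative HTS used a cell-based reporter: Huh7 cells stably bearing the NPC1 promoter upstream of luciferase were treated with compounds for 24 h, and promoter activation was read as luminescence.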
ELG1 genotox = inducers of genotoxicity in HEK293T ELG1-luciferase cells; HEK293T ELG1-luciferase reporter, luminescence, 16 h; Potency, µM (highest dose often 46 µM), usual class: activators; 330,000 tested, 1.3% active; AID 504466; also: nearly all actives have a fitted effect of over 60% in size
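Quantitative HTS format in 1536-well plates. HEK293T ELG1-luciferase reporter cells receive test compound and are incubated 16 hr at 37 °C, 5% CO2; ONE-Glo added, 30 min room temperature, then luminescence read.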
Hits are given with their value; i = inactive; ? = inconclusive; nt = no result shown. Unless noted, calls follow the shape of the dose curve; as a rule, active = well fitted curve in the direction sought with a large enough effect; inconclusive = small, poorly fitted or top-dose-only effect, or another doubt; inactive = no such curve, though single readings can be large; an effect the other way counts as inactive or inconclusive.

SMILES	SMN2 splice up	Rab9 promoter act	FLuc modulator	uPA surface inh	NPC1 promoter act	ELG1 genotox
COc1ccc(C(=O)NNC(=S)NC(=O)c2ccc(OC)cc2)cc1	nt	i	i	i	i	i
O=C(CN1CCN(S(=O)(=O)c2ccccc2)CC1)Nc1ccc(N2CCOCC2)cc1	i	i	i	i	i	i
Cc1ccc(OCc2nc(-c3ccc(Cl)cc3)n[nH]2)cc1	i	i	?	nt	i	i
O=C(N/N=C/c1ccccn1)c1ccc(Cl)cc1	nt	3.16µM	8.49µM	i	?	18.3µM
CCc1ccccc1NC(=O)c1cc(S(=O)(=O)N(CC)c2ccccc2)ccc1F	nt	nt	i	nt	nt	nt
NC(=O)c1cccnc1Nc1ccccc1F	i	i	i	i	i	?
CCSc1nc2n(n1)C(c1ccc(CC)cc1)C(C(=O)Nc1ccccc1OC)=C(C)N2 (stereo not drawn)	nt	nt	i	nt	nt	nt
O=c1oc(-c2ccccc2[N+](=O)[O-])nc2ccccc12	i	i	i	i	i	i
O=C(Nc1ccc(Cl)c([N+](=O)[O-])c1)c1ccc2c(c1)OCCO2	nt	0.89µM	6µM	i	?	?
O=C(Nc1ccc2c(c1)ncn2-c1ccccc1)c1ccco1	13µM	?	8.5µM	nt	?	?
Cn1c(NCc2cccs2)nc2ccccc21	11µM	?	?	i	i	23µM
O=C(NC1=NCCS1)C1COc2ccccc2O1 (stereo not drawn)	nt	?	0.239µM	i	0.0251µM	?
Cn1c(NC(=O)/C=C\c2ccccc2)cc(=O)n(C)c1=O	nt	3.5µM	?	i	i	?
Fc1ccccc1NC(=S)NCCc1ccc(Cl)cc1	nt	?	19µM	i	?	?
O=C(N/N=C/c1cccc2cccnc12)c1ccccc1O	nt	i	7.57µM	5.01µM	i	20.6µM
O=c1c2nncn2ccn1-c1ccc(F)c(F)c1	i	nt	i	nt	nt	nt
O=C(c1ccccc1-c1nc(-c2ccc(Cl)cc2)no1)N1CCCC1	i	3.16µM	19µM	i	?	?
Cc1cc(N2CCOCC2)n2nc(C(F)(F)F)c(-c3ccccc3)c2n1	nt	i	i	i	i	i
COc1ccc(-n2nnc3c(SCC(=O)NCc4ccco4)ncnc32)cc1	i	i	9.5µM	i	i	i
COc1ccc(NC(=O)Cn2ncc3c4ccccc4n(Cc4ccccc4)c3c2=O)cc1OC	i	nt	i	nt	nt	nt
COc1ccc(-c2nnc(SCC(=O)Nc3ccc(C)c(Cl)c3)nc2-c2ccc(OC)c(OC)c2)cc1OC	nt	nt	i	nt	nt	nt
CCC1=Nc2ccccc2-c2nnc(SC)nc2O1	2µM	i	i	i	i	i
Cc1ccc(-n2ncc3c(N4CCCC4)ncnc32)c(C)c1	i	?	?	i	?	i
Cc1cccc(-n2ncc3c(N4CCCCCC4)ncnc32)c1	nt	nt	0.6µM	nt	nt	nt
Cc1ccc(C2CCN(C(=O)Nc3ccc(Cl)c(Cl)c3)C2)cc1 (stereo not drawn)	nt	nt	4.8µM	nt	nt	nt
SMILES	SMN2 splice up	Rab9 promoter act	FLuc modulator	uPA surface inh	NPC1 promoter act	ELG1 genotox
O=C1/C(=C/Nc2cccc([N+](=O)[O-])c2)CCc2ccccc21	11.2µM	2.51µM	2.69µM	i	2.82µM	?
COc1cccc(C2c3c(oc4cc(C)cc(C)c4c3=O)C(=O)N2CCc2ccc(OC)c(OC)c2)c1 (stereo not drawn)	i	nt	i	nt	nt	nt
COc1ccc(CC(=O)Nc2cccc(C(=O)Nc3ccccc3C(=O)O)c2)cc1OC	i	i	17µM	i	i	i
COc1ccc(C(=O)COc2cccc(NC(=O)c3ccco3)c2)cc1	i	i	15µM	i	i	i
Cc1ccc(NC(=S)Nc2ccccn2)cc1C	nt	?	17µM	i	i	i
CCOc1ccc2oc(C(=O)NNC(=O)c3ccccc3O)c(C)c2c1	nt	i	10.7µM	i	i	?
Cc1ccc2nc(SCC(=O)N3CCOCC3)[nH]c2c1	?	1.6µM	6.7µM	i	2.5µM	9.2µM
Cc1cc2c(s1)c1c(C)nn(Cc3ccc(F)cc3)c(=O)c1n2C	nt	i	i	nt	i	nt
CC(=O)c1cc(C(=O)N2CCc3c([nH]c4ccccc34)C2CC(C)C)[nH]n1 (stereo not drawn)	nt	i	i	i	i	i
CCCC(=O)Nc1ccc2nn(-c3ccc(OC)cc3)nc2c1	nt	2µM	5.4µM	i	?	?
Cc1ccc(/C(O)=C/c2nc3cc(C)ccc3oc2=O)cc1	nt	i	12µM	i	i	i
CC(C)(C)c1ccc(NC(=O)c2ccccc2)c([N+](=O)[O-])c1	i	0.5µM	4.3µM	i	0.45µM	i
CCNc1nc(NCC)n2c(SCC(=O)N(CC)C3CCCCC3)nnc2n1	i	i	i	i	i	i
COCCCNC(=O)CCc1c(C)nc2nc(-c3cc(OC)cc(OC)c3)nn2c1C	i	nt	i	nt	nt	nt
O=[N+]([O-])c1cccc(-c2nnc(-c3ccc4c(c3)OCO4)o2)c1	11.2µM	2.24µM	2.69µM	i	2.51µM	?
O=c1oc2ccccc2cc1-c1nc2ccccc2o1	?	2.82µM	3.01µM	nt	3.55µM	?
Nc1nc(CSc2n[nH]c(-c3ccccc3)n2)nc(Nc2ccccc2)n1	i	i	i	i	i	i
CCc1ccc(NC(=O)CCNS(=O)(=O)c2ccc3c(c2)oc(=O)n3C)cc1	i	nt	i	nt	nt	nt
O=C(NCc1cccc(Cl)c1)c1ccc(NC(=O)N2CC3CCCN3c3ccccc32)cc1 (stereo not drawn)	nt	nt	i	nt	nt	nt
CCOc1ccccc1C(=O)NCC(c1ccc(N(C)C)cc1)N1CCc2ccccc21 (stereo not drawn)	nt	nt	i	nt	nt	nt
CCCn1nc2cc(C(=O)NC3CCCc4ccccc43)ccc2c1OCC (stereo not drawn)	i	i	i	i	i	i
CC(=O)Nc1cccc(NC(=O)COc2ccc3c(c2)CCC3)c1	nt	i	8.49µM	i	i	i
C/C(N)=C(/C#N)C(=O)CSc1nnc(Cc2ccccc2F)n1N	i	i	i	i	i	i
O=C(CCC1N=C2c3ccccc3N=C(SCc3ccc(Cl)cc3)N2C1=O)NC1CCCCC1 (stereo not drawn)	i	nt	i	nt	nt	nt
CNC(=S)Nc1ccc(C23CC4CC(CC(C4)C2)C3)cc1	nt	i	?	i	i	i
Cn1c(/C=C/c2ccccc2[N+](=O)[O-])nc2ccccc2c1=O	nt	?	?	i	?	i
CCOc1ccc(CCNC(=O)c2cc3c(=O)n(C)c4ccccc4c3n2C)cc1OCC	i	nt	i	nt	nt	nt
CCCCOC(=O)Nc1nnc(CC)s1	i	?	?	i	i	14.6µM
COCCCNC(=O)CSc1nc2c(sc3ccccc32)c(=O)n1CCCC(=O)NCCOC	i	nt	i	nt	nt	nt
COc1ccc(N2CSC3=C(C#N)C(c4cc(OC)c(OC)cc4OC)CC(=O)N3C2)c(OC)c1 (stereo not drawn)	i	i	?	i	i	i
